Pf growth 48h: P. falciparum growth inhibition at 48 hours (one generation) | P. falciparum luciferase growth in erythrocytes, 48 h | Potency, µM (doses to about 28.7 µM), for the others: at the top dose activity change, negative = inhibition, hits mostly inhibitors | 5.9% of 310,000 active | AID 504832
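In quantitative HTS format, infected erythrocytes bearing luciferase-reporter parasites were treated for a single generation at 37 C. Luminescence after adding detection reagent served as the growth measure.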
AMA1 RON2 block: AMA1-RON2 (P. falciparum) interaction inhibition; AlphaScreen AMA1-biotinylated RON2 peptide binding; AID 720542; Potency, µM (highest dose often 58.2 µM), for inactives: top-dose activity change, negative = inhibition, usual class: inhibitors; 0.2% of 360,000 active;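 also: 0% = vehicle wells and -100% = peptide control; nearly all actives have a fitted effect of over 45% in size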
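AMA1 (3D7) with his tag at 25 nM final met compounds first, then biotinylated RON2 peptide at 25 nM; detection used donor plus acceptor beads, 10 µg/mL apiece, read by AlphaScreen after 30 min at room temperature.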
Vaccinia Venus: inhibitors of vaccinia virus (Venus reporter). Vaccinia virus Venus reporter expression, fluorescence. Potency, µM (doses to about 36.5 µM), for the others: at the top dose activity change, negative = inhibition, actives largely listed as inhibitors. 0.46% of 330,000 active; calls by dose curve; tested in A549 cells; also: nearly all actives have a fitted effect of over 30% in size
Vaccinia mCherry: vaccinia inhibition (mCherry reporter); Vaccinia virus mCherry reporter infection, fluorescence; Potency, µM (doses to about 36.5 µM), for the others: at the highest dose activity change, negative = inhibition, actives largely listed as inhibitors; 0.63% of 310,000 active; calls by dose curve; tested in A549 cells; also: nearly all actives have a fitted effect of over 35% in size
Pf growth 96h: P. falciparum growth inhibition at 96 hours; AID 504834; P. falciparum luciferase reporter growth, 96 h; Potency, µM (top dose mostly 28.7 µM), without a hit: top-dose activity change, negative = inhibition, actives largely listed as inhibitors; 6.9% of 320,000 active
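Cell-based qHTS: luciferase-tagged P. falciparum in erythrocytes (2% hematocrit, 0.05% parasitemia final) incubated with compounds for 96 hours, 37 C, 5% CO2; luciferase detection reagent then added and luminescence measured.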
Active calls of the source: *; i = inactive; ? = inconclusive; . = no result given; [ ] = remark or other dose. Sampled rows, rich in hits. Any-hit rate of the full collection: about 8.7%. Unless noted, calls follow the shape of the dose curve; as a rule, active = well fitted curve in the direction sought with a large enough effect; inconclusive = small, poorly fitted or top-dose-only effect, or another doubt; inactive = no such curve, though single readings can be large; an effect the other way counts as inactive or inconclusive. Unless noted, % is scaled to controls: 0 for no effect and ±100 for the full control effect; potency is read from the fitted curve at half-maximal effect.

SMILES | Pf growth 48h | AMA1 RON2 block | Vaccinia Venus | Vaccinia mCherry | Pf growth 96h
O=C1CC(c2ccc(OCCCCCOc3ccc(C4CC(=O)NC4=O)cc3)cc2)C(=O)N1 (stereo not given) | ? | -16% | -12% | -14% | ?
CCn1c2ccccc2c2cc(N=C3SC(CC(=O)Nc4ccccc4OC)C(=O)N3C)ccc21 (stereo not given) | ? | 15% | -14% | -6% | ?
CCOc1ccc(CC(=O)NCc2ccc3c(c2)CCN3C(C)=O)cc1OCC | . | . | -10% | -16% | .
COC(=O)c1nn(-c2ccc3c(c2)CCN3C(C)=O)cc1O | 1.3µM* | 6% | . | . | 33%
CCCCCCCCCCCC[n+]1ccc2ccccc2c1 | 0.3µM* | . | . | . | 3µM*
Cc1ccccc1N1CCN(C(=S)c2ccc(-c3cccc([N+](=O)[O-])c3)o2)CC1 | 10µM* | -29% | . | . | ?
COc1ccc(CN(CCC(c2ccccc2)c2ccc(OC(C)C)cc2)C(=O)CCl)cc1OC (stereo not given) | ? | -13% | ? | -15% | 3.7µM*
CCCCCCCCCCCCCC[n+]1ccc(C)cc1 | 0.85µM* | . | . | . | 0.85µM*
CCCn1c(=O)c2c(C(F)(F)F)cc(-c3ccco3)nc2n(CCC)c1=O | -10% | -12% | 20% | -4% | .
Cn1cc(CN2CCC(CO)CC2)c(-c2ccc(Oc3ccccc3)cc2)n1 | -7% | 10% | -11% | -17% | 24%
CCOc1cc(CN2CCCC(C(=O)c3cccc(C(F)(F)F)c3)C2)ccc1O (stereo not given) | 5.2µM* | -3% | -9% | -18% | 8%
CCc1nn(CC(=O)NCCN(CC(C)C)CC(C)C)c(=O)c2cc3sc(C)cc3n12 | . | . | -13% | -12% | .
CN(C)c1ccc(NC(=O)Cn2nnc3sc4c(c3c2=O)CCC(C(C)(C)C)C4)cc1 (stereo not given) | . | . | -6% | -10% | .
Cc1occc1C(=O)N/N=C/c1c(O)ccc2ccccc12 | 2.6µM* | 75% | ? | 1.8µM* | 0%
COC(=O)C1=C(c2ccc(F)cc2OCc2ccccc2)C[C@@H]2CC[C@H]1N2C(=O)NCc1ccc(Br)cc1 | 2.1µM* | -9% | ? | -2% | ?
Oc1ccc(/C=N/NC(=S)Nc2cccnc2)c(O)c1 | 6.6µM* | 14%[11.6 µM] | ? | ? | 0%
O=C(CCCN1C(=O)/C(=C/c2ccccc2Cl)SC1=S)NNC(=O)c1ccccc1Cl | 0% | 23%[2.32 µM] | ? | 11µM* | ?
Cc1c(C(=O)N2CC3CCC2C3)sc2ncnc(NCCc3ccccn3)c12 (stereo not given) | . | . | -8% | -13% | .
Cc1ccc([N+](=O)[O-])c(NC2OC(CO)C(O)C2O)c1 (stereo not given) | -18% | 5% | -9% | i | 5.2µM*
C=C1c2c(Cl)ccc(O)c2C(O)=C2C(=O)[C@@]3(O)C(O)=C(C(N)=O)C(=O)[C@@H](N(C)C)[C@@H]3[C@@H](O)[C@H]12 | 4.1µM* | . | . | . | 0.72µM*
COc1ccc(NC(=O)C2CCN(S(=O)(=O)c3cn(C)cn3)CC2)cc1Cl | . | . | -4% | -11% | .
C=CCN1C2CCCC1CC(NC(=S)Nc1ccc(Cl)cc1)C2 (stereo not given) | ? | -4% | . | . | 29%
COc1ccccc1C(=O)N(Cc1ccc(Cl)cc1)C1CCS(=O)(=O)C1 (stereo not given) | -7% | 3% | . | . | 12µM*
CCCn1c2ccccc2c2cnn(CC(=O)NCCCN3CCCCC3)c(=O)c21 | -9% | 0% | -3% | -3% | ?
COc1ccc(-c2c[n+]3c(n2-c2ccc(C)cc2)CCCCC3)cc1 | 0.93µM* | 0% | -18% | i | 0.29µM*
SMILES | Pf growth 48h | AMA1 RON2 block | Vaccinia Venus | Vaccinia mCherry | Pf growth 96h
COc1ccc(CNCCC(c2ccc(F)cc2)c2ccc(OC(C)C)cc2)cc1OC (stereo not given) | 13µM* | 0% | ? | ? | 12µM*
Nc1c(C(=O)NCc2ccco2)c2nc3ccccc3nc2n1CCc1ccccc1F | 10µM* | 38% | . | . | .
Cc1cc(NC(=O)C2CCN(S(=O)(=O)c3ccc4[nH]c(=O)oc4c3)CC2)ccc1Br | . | . | -11% | 1% | .
CCOc1ccc(CCNC(=O)CCNC(=O)c2ccccc2Cl)cc1OCC | 12µM* | 0% | -18% | i | ?
Cc1ccccc1-n1c(SCC(=O)c2c(N)n(C)c(=O)n(C)c2=O)nnc1-c1cccnc1 | -9% | -14% | -11% | i | -15%
Cc1cccc(OCC(=O)Nc2ccc(OCc3cc(=O)n4cc(C)ccc4n3)cc2)c1 | . | . | -21% | -29% | .
COc1ccc(C2c3[nH]c4ccccc4c3C[C@H]3C(=O)N(c4ccccc4C(=O)N4CCC(C(=O)O)CC4)C(=O)N23)cc1 (stereo not given in full) | 12µM* | 7% | -4% | 0% | ?
COc1ccc(C2C(=O)N(C3CCCCCC3)CC(=O)N2CCc2ccccc2)cc1 (stereo not given) | . | . | -8% | -12% | .
COc1ccc(NC(=O)c2nn(C34CC5CC(CC(C5)C3)C4)cc2[N+](=O)[O-])cc1 | 4.7µM* | -18% | -8% | -13% | -1%
CCCc1nnc(NC(=O)CCC(=O)N2CCN(Cc3ccc(Cl)cc3)CC2)s1 | -24% | 15% | -16%[7.34 µM] | -1%[7.34 µM] | 12µM*
COc1ccc(NC(=O)C2CCN(C(=O)c3sc4nc[nH]c(=O)c4c3C)CC2)c(OC)c1 | . | . | 3% | -10% | .
CCOc1ccccc1CNS(=O)(=O)c1cnc(N)nc1 | . | . | -7% | -10% | .
COC(=O)c1ccc(C(=O)OC)c(NC(=S)N2CCC(C)CC2)c1 | -25% | -19% | -7% | -11% | 7.4µM*
Cn1c(-c2ccc3ccccc3n2)[n+](C)c2ccccc21 | ? | -13% | -7%[7.34 µM] | -8%[7.34 µM] | 0.93µM*
Nc1c(C(=O)NCc2ccccc2)sc2nc(N3CCOCC3)c3c(c12)CCCC3 | ? | -4% | -28% | -12% | 12µM*
CCCCN1C2=NCCCN2c2cc(C)c(C)cc21 | 13µM* | -2% | -14% | . | 13µM*
COc1ccccc1-n1c(C)c2c(OC)cccc(=O)c2c1C | 4.1µM* | -8% | 9% | 10% | 154%
O=c1[nH]c2cc3c(cc2cc1CN(CCO)S(=O)(=O)c1ccccc1Cl)OCCO3 | . | 4% | -5% | -15% | 0.66µM*
CS(=O)(=O)Nc1ccc(C(=O)Nc2ccccc2Cl)cc1 | 19% | -8% | -7% | -7% | ?
O=S(=O)(Nc1ccc2nc(-c3ccc(Br)o3)[nH]c2c1)c1ccccc1 | 86% | . | . | . | ?
COc1ccc(C(=O)Nc2nc3ccc(S(C)(=O)=O)cc3s2)cc1OC | 15% | -1% | 0% | -5% | 5.9µM*
CCN1C(=O)/C(=C\c2cn(-c3ccccc3)nc2-c2cccnc2)SC1=S | 12µM* | -4% | -8% | -2% | ?

Compound activity deposited in PubChem BioAssay by National Center for Advancing Translational Sciences (NCATS).
